# Measurements: PubChem BioAssay (Tox21)
# Inconclusive results are not listed. A call without a number means that no potency is given here. Values without a mark were called inactive. Activity calls are given as the source filed them. Unless noted, calls come from the whole dose curve; as a rule, active = well fitted curve in the direction sought with a large enough effect in the repeat runs; inconclusive = weak or mixed curves; inactive = no such curve, though single readings can be large; an effect the other way counts as inactive or inconclusive.
# Tests used:
# [1] = qHTS assay to identify small molecule agonists of the retinoic acid receptor (RAR) signaling pathway (AID 1159553)
# Procedure, shortened: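 In this cell-based screen, 1,000 C3RL4 cells per well were cultured overnight, dosed with test chemicals in DMSO for 6 hr, and assessed for RARE luciferase luminescence.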
# [2] = qHTS assay to identify small molecule agonists of the estrogen related receptor (ERR) signaling pathway (AID 1224820)
# Procedure, shortened: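 Luminescence readout (One-Glo, 30 min RT) from NTP-supplied ERR cell line exposed to compounds for 18 h at 37 C. Cells seeded 2,000 per well and pre-incubated 6 h before pin-tool compound transfer.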
# [3] = system: estrogen-related receptor alpha (ERRalpha) with PGC-1alpha coactivator, human; experiment: qHTS assay to identify small molecule antagonists of the estrogen related receptor signaling pathway with the pleiotropic PPARgamma coactivator (PGC) (AID 1224821; calls by dose curve;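 note: series mostly up to about 46 µM; lower luminescence signal means antagonism of PGC/ERR signalling; nearly all actives have a fitted effect of over 50% in size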)
# Procedure, shortened: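 PGC/ERR reporter cells; 6 h pre-incubation 37 C/5% CO2; pin-tool compound in DMSO, 18 h 37 C; One-Glo added, 30 min RT; luminescence read. qHTS antagonist mode.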
# [4] = qHTS assay to identify small molecule agonists of the estrogen related receptor signaling pathway with the pleiotropic PPARgamma coactivator (PGC) (AID 1224823)
# Procedure, shortened: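 Luminescence readout (One-Glo, 30 min RT) from PGC/ERR cell line treated 18 h at 37 C with pin-tool-delivered DMSO compound solutions; cells plated 6 h before dosing. Quantitative HTS format.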
# [5] = qHTS assay to identify small molecule antagonists of the estrogen related receptor (ERR) signaling pathway from Tox21 library - cell viability counter screen (AID 1224834); note: nearly all actives have a fitted effect of over 30% in size; note: potency is the fitted concentration of half-maximal effect
# Procedure, shortened: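 Counter screen run in ERR cells (2,000 cells/well): cells pre-incubated 6 h, then treated with compounds for 17.5 h at 37 C. Fluorescence was read 30 min after CellTiter-Fluor addition.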
# [6] = biological target: Luciferin 4-monooxygenase (Photinus pyralis) (UniProt P08659); experiment: qHTS assay to identify small molecule inhibitors of firefly luciferase (AID 1224835); note: series mostly up to about 120 µM; nearly all actives have a fitted effect of over 25% in size
# Sequence of Luciferin 4-monooxygenase (Photinus pyralis) (P08659 whole entry, looked up): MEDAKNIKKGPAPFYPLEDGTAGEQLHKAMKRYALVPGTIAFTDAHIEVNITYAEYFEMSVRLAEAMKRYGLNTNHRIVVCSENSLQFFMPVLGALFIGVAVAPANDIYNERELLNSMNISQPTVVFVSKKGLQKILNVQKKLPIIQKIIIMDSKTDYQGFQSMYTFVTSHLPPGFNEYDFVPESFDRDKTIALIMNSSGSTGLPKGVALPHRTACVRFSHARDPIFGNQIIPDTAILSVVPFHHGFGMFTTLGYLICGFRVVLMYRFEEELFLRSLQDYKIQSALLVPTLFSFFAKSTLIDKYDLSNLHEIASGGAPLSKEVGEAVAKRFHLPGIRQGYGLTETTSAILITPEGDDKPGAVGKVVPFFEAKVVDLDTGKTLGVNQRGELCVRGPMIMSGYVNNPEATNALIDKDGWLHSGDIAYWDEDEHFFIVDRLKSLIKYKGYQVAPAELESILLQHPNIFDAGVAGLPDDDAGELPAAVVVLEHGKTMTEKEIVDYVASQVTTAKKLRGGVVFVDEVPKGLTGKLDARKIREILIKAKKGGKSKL
# Procedure, shortened: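 Inhibition of purified Photinus luciferase is measured by luminescence. Substrate levels (D-luciferin, ATP) sit at their KM values. Each compound is tested in a concentration series.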
# [7] = qHTS assay to identify small molecule antagonists of the retinoic acid receptor (RAR) signaling pathway (AID 1159552; note: nearly all actives have a fitted effect of over 50% in size)
# Procedure, shortened: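 Cells of the C3RL4 line were seeded, incubated overnight, then dosed with compounds in DMSO followed immediately by retinol (1 uM final). Six hours later luciferase detection reagent went in; signal was measured after 30 min at RT.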
# [8] = qHTS assay to identify small molecule antagonists of the estrogen related receptor (ERR) signaling pathway - cell viability counter screen (AID 1224818); note: series mostly up to about 46 µM
# Procedure, shortened: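 Viability of ERR cells, CellTiter-Fluor fluorescence; 17.5 h compound exposure at 37 C, DMSO vehicle; 30 min reagent incubation at 37 C/5% CO2.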
# [9] = qHTS assay to identify small molecule antagonists of the estrogen related receptor signaling pathway with the pleiotropic PPARgamma coactivator (PGC) cell viability counter screen (AID 1224822; note: series mostly up to about 46 µM)
# Procedure, shortened: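 17.5 h compound treatment of PGC/ERR cells at 37 C; readout CellTiter-Fluor fluorescence; run alongside the PGC/ERR antagonist screen to flag cytotoxic compounds.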
# [10] = qHTS assay to identify small molecule antagonists of the estrogen related receptor (ERR) signaling pathway (AID 1224819;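 note: luminescence from an ERR-driven luciferase reporter measured with One-Glo reagent; series mostly up to about 46 µM; nearly all actives have a fitted effect of over 50% in size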)
# Procedure, shortened: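 Seed ERR cells 2,000/well; rest 6 h at 37 C/5% CO2; pin compounds in DMSO; incubate 18 h at 37 C; add One-Glo; wait 30 min at room temperature; measure luminescence.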
smiles,measurement,setting,value
COc1ccccc1OCCNCC(O)COc1cccc2[nH]c3ccccc3c12 (stereo unspecified),Potency,[1],inactive
same,outcome,[2],inactive
same,outcome,[3],inactive
same,outcome,[4],inactive
same,Potency,[5],23.7 µM (active)
same,Potency,[6],inactive
C=CC(=O)OCCC#N,Potency,[1],inactive
same,Potency,[5],inactive
same,Potency,[6],inactive
CC(C(O)c1ccccc1)N(C)CCOC(c1ccccc1)c1ccccc1 (stereo unspecified),Potency,[5],29.8 µM (active)
same,Potency,[6],inactive
COC(=O)C1=C(C)NC(C)=C(C(=O)OCCCN2CCC(c3ccccc3)(c3ccccc3)CC2)C1c1cccc([N+](=O)[O-])c1 (stereo unspecified),Potency,[1],inactive
same,Potency,[5],21.1 µM (active)
CN1[C@@H]2CC[C@H]1CC(OC(=O)C(CO)c1ccccc1)C2 (stereo partly specified),Potency,[5],inactive
Cc1cccc(N(C)C)c1,Potency,[7],inactive
same,Potency,[6],inactive
CCN(CC)CCCN(c1ccccc1)C1Cc2ccccc2C1,Potency,[8],inactive
same,Potency,[9],inactive
same,Potency,[6],inactive
CC1CCCCN1CCCOC(=O)c1ccc(OC2CCCCC2)cc1 (stereo unspecified),Potency,[1],inactive
same,Potency,[6],inactive
Brc1ccccc1-c1ccccc1,Potency,[1],inactive
same,Potency,[8],inactive
same,Potency,[10],inactive
same,outcome,[2],inactive
same,outcome,[4],inactive
same,Potency,[5],inactive
CCOC(=O)[C@@](C)(N)Cc1ccc(O)c(O)c1,Potency,[5],inactive
same,Potency,[6],inactive
CC(C)N=C(N)/N=C(\N)Nc1ccc(Cl)cc1,Potency,[1],inactive
same,Potency,[6],inactive
CCCCCCCC(C)=O,Potency,[7],inactive
same,Potency,[6],inactive
NCCCC(O)(P(=O)(O)O)P(=O)(O)O,Potency,[5],inactive
Clc1ccccc1CN1CCc2sccc2C1,Potency,[5],inactive
CCN(CC)CCNc1ccc(CO)c2sc3ccccc3c(=O)c12,Potency,[1],inactive
same,Potency,[5],13.3 µM (active)
same,Potency,[6],inactive
C=C(C)C(=O)OCCC[Si](Cl)(Cl)Cl,Potency,[1],inactive
same,Potency,[5],inactive
same,Potency,[6],inactive
CN1[C@@H]2CC[C@@H]1CC(OC(=O)C(CO)c1ccccc1)C2 (stereo partly specified),Potency,[5],inactive
CC(CN(C)C)CN1c2ccccc2CCc2ccccc21 (stereo unspecified),Potency,[8],inactive
same,Potency,[9],inactive
same,Potency,[6],inactive
Nc1cc(Cl)c([N+](=O)[O-])cc1O,Potency,[1],inactive
same,Potency,[5],54 µM (active)
CC(C)OC(=O)c1cc(C(=O)OC(C)C)cc([N+](=O)[O-])c1,Potency,[8],inactive
same,Potency,[10],inactive
same,outcome,[2],inactive
same,outcome,[3],inactive
same,Potency,[9],inactive
same,outcome,[4],inactive
same,Potency,[5],inactive
COc1ccc2sc(C(=O)Nc3nnn[nH]3)c(OC(C)C)c2c1,Potency,[6],inactive
CCO[Si](CCCSSSSCCC[Si](OCC)(OCC)OCC)(OCC)OCC,Potency,[6],inactive
C=CC(=C)CCC=C(C)C,Potency,[5],inactive
same,Potency,[6],inactive
CCCCCCC(C)OC(=O)COc1nc(F)c(Cl)c(N)c1Cl (stereo unspecified),Potency,[6],inactive
Clc1ccc(C(Cn2ccnc2)OCc2c(Cl)cccc2Cl)c(Cl)c1 (stereo unspecified),Potency,[5],29.8 µM (active)
same,Potency,[6],inactive
CCCCCCCCCCCCCC[n+]1ccccc1,Potency,[5],27.3 µM (active)
same,Potency,[6],inactive
NC(=O)C(=O)N/N=C/c1ccc([N+](=O)[O-])o1,Potency,[5],inactive
same,Potency,[6],inactive
COc1cccc(CCc2ccccc2OCC(CN(C)C)OC(=O)CCC(=O)O)c1 (stereo unspecified),Potency,[6],inactive
C1CC(COCC2CO2)CCC1COCC1CO1 (stereo unspecified),Potency,[5],inactive
same,Potency,[6],inactive
COC(=O)NCCC[Si](OC)(OC)OC,Potency,[5],inactive
same,Potency,[6],inactive
C=C(c1ccc(C(=O)O)cc1)c1cc2c(cc1C)C(C)(C)CCC2(C)C,Potency,[6],inactive
C=CC(=C)CC/C=C(\C)CCC=C(C)C,"viability change, negative = cytotoxic",[5],0.736% [at 19 µM]
same,"activity change, negative = inhibition",[6],0.425% [at 23.6 µM]
C[C@@]12C(=O)OC(=O)[C@]1(C)C1CCC2O1,Potency,[6],inactive
CCc1cccc(C)c1,Potency,[5],inactive
same,Potency,[6],inactive
CC(=O)Oc1ccc(C2(c3ccc(OC(C)=O)cc3)Oc3ccccc3NC2=O)cc1,Potency,[6],inactive
CCCCN(CCCC)CCC(O)c1cc2c(Cl)cc(Cl)cc2c2cc(C(F)(F)F)ccc12 (stereo unspecified),Potency,[6],inactive
O=Cc1ccc(F)cc1,Potency,[5],inactive
same,Potency,[6],inactive
CCCN(CCc1cccs1)[C@H]1CCc2c(O)cccc2C1,Potency,[6],inactive
CCC(C)(C)c1cc(O)c(C(C)(C)CC)cc1O,Potency,[6],inactive
Clc1ccc(C(Cn2ccnc2)OCc2ccsc2Cl)c(Cl)c1 (stereo unspecified),Potency,[5],21.1 µM (active)
same,Potency,[6],inactive
CC(C)=C1CC[C@@H](C)CC1=O,Potency,[5],inactive
same,Potency,[6],inactive
CCC(=O)OCCc1ccccc1,Potency,[5],inactive
same,Potency,[6],inactive
CCCCCCOc1cc(C)c(O)c(C)c1C,Potency,[5],61.9 µM (active)
same,Potency,[6],inactive
CN(C)CCOC(c1ccccc1)c1ccccc1 (tested in a mixture with another compound),Potency,[5],inactive
same,Potency,[6],inactive
C=CC(=O)OCC(O)COc1ccccc1 (stereo unspecified),Potency,[6],inactive
CCN(CC)CCOC(=O)C1(C2CCCCC2)CCCCC1,Potency,[6],inactive
CC(=O)Nc1ccc(O)cc1,Potency,[5],inactive
same,Potency,[6],inactive
Cc1occc1SSc1ccoc1C,Potency,[6],inactive
C/C=C/c1ccc(OC)c(OC)c1,Potency,[5],inactive
same,Potency,[6],inactive
O=C(O)CCCCCCC(=O)O,Potency,[5],inactive
same,Potency,[6],inactive
CC(NCCC(c1ccccc1)c1ccccc1)c1ccccc1 (stereo unspecified),Potency,[5],29.8 µM (active)
same,Potency,[6],inactive
CCCCCCCCCCOCC(O)CN (stereo unspecified),Potency,[6],inactive
CC(=O)Oc1ccc(C2(c3ccc(OC(C)=O)cc3)C(=O)Nc3ccccc32)cc1,Potency,[5],inactive
same,Potency,[6],inactive
CCc1ccc(O)c(C(C)(C)C)c1,Potency,[6],inactive
CC1CCCNC1 (stereo unspecified),Potency,[5],inactive
same,Potency,[6],inactive
O=C(O)CCn1c2c(c3ccccc31)C[C@H](NS(=O)(=O)c1ccc(F)cc1)CC2,Potency,[5],inactive
same,Potency,[6],inactive
